Measured values published in PubChem BioAssay AID2157 (National Center for Advancing Translational Sciences (NCATS), 2009).
Inconclusive results are not listed. A number with no mark means an inactive call. Calls come from the whole dose curve; as a rule, active = well fitted inhibition curve with a large enough effect; inconclusive = small, poorly fitted or top-dose-only effect; inactive = no such curve, though single readings can be large or run the other way.

Target: Polyunsaturated fatty acid lipoxygenase ALOX15 (Homo sapiens) (UniProt P16050)
Test: Confirmation qHTS Assay for Inhibitors of 15-hLO (15-human lipoxygenase)
Conditions: purified enzyme, xylenol orange hydroperoxide absorbance; active compounds read low
Description: Assay Provider: Holman, T.R., University of California, Santa Cruz Screening Center PI: Austin, Christopher P. Screening Center: NIH Chemical Genomics Center Human lipoxygenase 15hLO-1 is a member of the closely related lipoxygenase family of enzymes which catalyze the site-specific oxidation of arachidonic acid to various hormone precursor molecules and as such is a candidate for drug development in a variety of disease areas, such as cancer and inflammation. Inhibition of 15hLO-1 activity was screened by utilizing arachidonic acid as a substrate. The extent of hydroperoxide product formation was measured by a secondary chromogenic reaction in which xylenol orange (XO, Sigma-Aldrich, cat. number 39,818-7) reacts with the ferric ions produced from the reaction between the hydroperoxide and ferrous ions. The Fe(III)-XO complex is characterized with red-shifted absorbance at 560 nm. A purified preparation of human 15hLO-1 was supplied by Professor Ted Holman, University of California, Santa Cruz. This assay includes some confirmation and follow-up compounds for related primary screening assay AID 887.
Assay Protocol: Buffer: 25 mM Hepes pH 7.5, 0.01% Triton X-100. […] The absorbance at 405 and 573 nm were measured using ViewLux (Perkin-Elmer) High-throughput CCD imager and absorbance protocol settings. The 573-to-405 absorbance ratio was used to compute reaction progress.

Chain of Polyunsaturated fatty acid lipoxygenase ALOX15 (Homo sapiens) (P16050 whole entry, looked up): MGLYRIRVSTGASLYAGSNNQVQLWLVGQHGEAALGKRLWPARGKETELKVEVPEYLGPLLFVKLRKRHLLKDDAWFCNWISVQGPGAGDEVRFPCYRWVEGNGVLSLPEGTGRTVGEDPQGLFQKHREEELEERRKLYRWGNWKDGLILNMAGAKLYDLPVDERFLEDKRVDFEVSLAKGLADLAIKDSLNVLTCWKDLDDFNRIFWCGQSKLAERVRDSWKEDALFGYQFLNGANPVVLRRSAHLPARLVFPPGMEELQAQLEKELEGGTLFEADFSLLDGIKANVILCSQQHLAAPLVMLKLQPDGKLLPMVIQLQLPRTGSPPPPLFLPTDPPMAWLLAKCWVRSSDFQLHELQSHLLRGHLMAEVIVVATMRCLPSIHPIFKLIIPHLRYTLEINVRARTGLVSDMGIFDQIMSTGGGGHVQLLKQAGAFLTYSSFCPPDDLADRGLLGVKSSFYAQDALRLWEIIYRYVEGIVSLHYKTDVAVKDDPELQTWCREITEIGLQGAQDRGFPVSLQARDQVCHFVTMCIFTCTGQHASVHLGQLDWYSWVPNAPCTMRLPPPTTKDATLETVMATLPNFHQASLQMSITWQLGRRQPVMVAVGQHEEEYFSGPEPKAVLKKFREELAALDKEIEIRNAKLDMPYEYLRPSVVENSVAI

CCC(C)C(=O)c1c(O)c(C)c2oc3c(C)c(O)c(C(=O)C(C)CC)c(O)c3c2c1O (stereo unspecified)
max response: -17.1%
